High-throughput results: PubChem BioAssay, The Scripps Research Institute Molecular Screening Center
GPR151 ag = activators of human GPR151, primary screen, cell-based, PathHunter beta-arrestin, luminescence; PathHunter beta-arrestin GPR151 cells; activation, % at 11.2 µM; 650,000 compounds, 1% hits; AID 1508602, 2020; in the data active = activation above about 4.9%
Target sequence (Q8TDV0 whole entry, looked up): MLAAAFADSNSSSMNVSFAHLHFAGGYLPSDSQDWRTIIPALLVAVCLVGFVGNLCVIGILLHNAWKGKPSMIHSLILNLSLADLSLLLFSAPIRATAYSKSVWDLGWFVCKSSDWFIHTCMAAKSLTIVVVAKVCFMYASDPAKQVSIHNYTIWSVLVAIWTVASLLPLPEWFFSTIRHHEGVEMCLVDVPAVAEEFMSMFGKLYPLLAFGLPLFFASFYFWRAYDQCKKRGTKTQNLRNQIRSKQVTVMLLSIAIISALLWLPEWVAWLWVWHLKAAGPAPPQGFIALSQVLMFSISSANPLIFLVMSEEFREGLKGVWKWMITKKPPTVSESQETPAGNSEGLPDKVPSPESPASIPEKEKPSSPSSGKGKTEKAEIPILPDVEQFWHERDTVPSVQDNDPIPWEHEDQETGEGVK
TEAD-YAP block = TEAD-YAP interaction inhibition, primary screen, TEAD-YAP interaction inhibitor project, luminescence, HEK-TIYL cells; TEAD-Gal4/YAP UAS-luciferase luminescence; inhibition, % at 9.12 µM; 640,000 compounds, 1.4% hits; AID 1259422, 2018; in the data active = inhibition above about 32%
MITF inh = MITF inhibitors, primary screen, biochemical, AlphaScreen, human; 650,000 compounds, 0.91% hits; inhibition, % at 2.6 µM; Microphthalmia-associated transcription factor (Homo sapiens), O75030; AlphaScreen MITF homodimerization, bead proximity signal; AID 1259374, 2018; in the data active = inhibition above about 50%
FBW7 activator = FBW7 E3 ligase activators, primary screen, biochemical, AlphaScreen, human. AlphaScreen FBW7–phospho-cyclin E peptide binding, activator screen. normalized activity (activation), % at 26.1 µM. 650,000 compounds, 0.13% hits. AID 1259310, 2017; in the data active = normalized activity above about 1.9%;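 also: purified mutant Fbw7 with reduced substrate affinity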
MITF inh conf = MITF inhibitors, retest of hits, confirmation, biochemical, AlphaScreen, triplicate | AlphaScreen MITF homodimerization, biotin/His-MITF beads | shares compounds with MITF inh | 4,700 compounds, 16% hits | inhibition, % at 2.6 µM;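 active = inhibition above a cutoff derived from the DMSO control wells, cut at about 28% in these data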;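 also: inhibitors lower the bead chemiluminescence by keeping MITF from dimerizing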
AS interf ctr = AlphaScreen optical interference compounds, counter-screen for MITF inhibitor project, biochemical, triplicate | shares compounds with MITF inh | LysRS AlphaScreen counterscreen, signal interference | inhibition, % at 2.6 µM | 4,700 compounds, 7.6% hits;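 active = inhibition above a cutoff derived from the DMSO control wells, cut at about 30% in these data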
A number is an active result; i = inactive; nt = no result shown; ! = not confirmed by another sample. An excerpt weighted towards active compounds, which were near 3.5% of everything screened.

SMILES	GPR151 ag	TEAD-YAP block	MITF inh	FBW7 activator	MITF inh conf	AS interf ctr
Fc1ccc(OCCN2CCNCC2)cc1	i	i	60.4	i	i	i
Cn1cccc1CN1CCN(Cc2ccncc2)CC1	i	i	63.6	i	i	i
O=S(=O)(c1ccccc1F)N1CCNCC1	i	i	i	i	nt	nt
O=C(NCCN1CCN(c2ccccc2F)CC1)c1ccc(Br)o1	i	i	i	i	nt	nt
COCCCNCCOc1ccc2ccccc2c1Br	i	i	59	i	i	i
CCS(=O)(=O)N1CC(C)N(S(=O)(=O)CC)CC1C (centres undefined)	i	i	i	i	nt	nt
Brc1ccccc1CN1CCN(Cc2ccco2)CC1	i	i	78	i	i	i
CCCOc1ccc(/C(=N\O)C(C)(C)NO)cc1	i	i	i	i	nt	nt
COc1cccc(CN2CCN(Cc3ccc(OC)cc3OC)CC2)c1	i	i	81.2	i	i	i
CN1CCN(CCCCN2C(=O)c3ccccc3C2=O)CC1	i	i	87	i	i	i
FC(F)(F)c1cccc(N2CCN(Cc3cccnc3)CC2)c1	i	i	i	i	nt	nt
O=C(CN1CCN(C(=O)CSc2ccc(F)cc2)CC1)c1cccs1	i	i	80	i	i	i
COc1cccc(/C=N/NC(=O)c2nnn(-c3nonc3N)c2-c2ccccc2)c1O	i	i	i	i	nt	nt
COC(=O)c1ccc(C2C3(C#N)C(N)=NC(OC)(OC)C23C#N)cc1 (centres undefined)	i	i	i	i	nt	nt
Cc1ccc(C2=N/C(=C\c3ccc(I)o3)C(=O)O2)cc1[N+](=O)[O-]	i	i	i	i	nt	nt
O=C(C1CC1)N1CCN(c2ccc(-c3ccccn3)nn2)CC1	i	i	122	i	112	101
Cc1ccc(NC(=O)C2CC(=O)N(c3ccccc3)C2)cc1Br (centres undefined)	i	i	i	i	nt	nt
Cc1ccnc(NC(=O)CSC2=NC(=O)C(c3ccccc3)C(=O)N2)c1 (centres undefined)	i	i	93	i	i	i
C=CCc1cc(OC)ccc1OCCNCCCOC	i	i	51.5	i	i	i
Cc1c(C(=O)O)cccc1-c1ccc(/C=C(\C#N)C(=O)NCc2ccco2)o1	i	i	i	i	nt	nt
Oc1ccc(CNc2ccc(F)cc2)c2cccnc12	i	i	66	i	104	100
c1ccc(-c2cc(N3CCOCC3)nc(-c3ccccn3)n2)nc1	i	45	113	i	117	100
Clc1cc(Br)ccc1OCCn1ccnc1	i	i	54	i	i	i
COc1ccc(C2CC(=O)N3CN(CCC(C)C)CSC3=C2C#N)cc1OC (centres undefined)	i	i	i	i	nt	nt
CCOc1ccc(OC)cc1/C=N/NC(=O)C(O)c1ccc(Br)cc1 (centres undefined)	i	i	i	i	nt	nt
SMILES	GPR151 ag	TEAD-YAP block	MITF inh	FBW7 activator	MITF inh conf	AS interf ctr
CCn1c(=O)cc(SCC(=O)NCCN2CCc3ccccc3C2)c2ccccc21	i	i	i	i	nt	nt
CCOC(=O)C1CCN(C(=O)C2CCN(Cc3ccc(OCC)cc3)CC2)CC1	i	i	53	i	i	i
COc1ccc(CN(C)CCc2ccccn2)cc1OC	i	i	77	i	i	i
O=Cc1ccc(OCCCN2CCN(Cc3ccccc3)CC2)cc1	i	i	57	i	i	i
CCc1ccc(OCC(=O)Nc2ccc(C(=O)OCCOC)cc2)cc1	i	i	i	i	nt	nt
FC(F)(F)c1ccccc1CN1CCN(Cc2cccc(Cl)c2)CC1	i	i	68.6	i	i	i
COC(=O)c1ccccc1NC(=O)NNC(=O)c1cc2ccccc2cc1O	i	i	i	i	nt	nt
O=C(NCCN1CCOCC1)c1cc(-c2ccncc2)nc2ccccc12	i	i	i	i	nt	nt
O=[N+]([O-])c1ccc(Nc2nc(-c3ccncc3)cs2)cc1	i	i	50.9	i	i	i
Cc1cc(S(=O)(=O)N2CCN(Cc3ccc(Cl)cc3)CC2)ccc1-n1cnnn1	i	i	60	i	i	i
CSc1ccc(CN(C)CCc2ccccn2)cc1	i	i	68.2	i	i	i
CC(OC(=O)c1nn(C)c(=O)c2ccccc12)C(=O)N1CCCC1 (centres undefined)	i	i	i	i	nt	nt
CCC(C)c1ccccc1OCCNCCOC (centres undefined)	i	i	i	i	nt	nt
Cc1ccc(C(=O)Nc2cc3cc(Br)ccc3oc2=O)cc1C	i	i	i	i	nt	nt
COc1ccc(CN2CCN(C/C=C/c3ccccc3)CC2)cc1O	i	i	62	i	i	i
COCCCNC(=O)Nc1nnc(N(C)Cc2ccccc2)s1	i	i	i	i	nt	nt
Cc1ccccc1-n1ncc2c(NCc3ccc(F)cc3)ncnc21	i	i	i	i	nt	nt
COc1cccc(-c2nc(-c3ccc([N+](=O)[O-])cc3)no2)c1	i	i	i	i	nt	nt
CC(=O)CCCC(C)CCCC(C)CCCC(C)C (centres undefined)	i	i	i	i	nt	nt
CCOC(=O)C1CCN(C(=O)C2CCN(Cc3ccc(CC)cc3)CC2)CC1	i	i	61	i	i	i
c1ccc(-c2ccccc2OCCN2CCNCC2)cc1	i	i	66	i	i	i
COc1ccccc1N1CCN(C(=O)COc2cccc(C)c2C)CC1	i	i	i	i	nt	nt
C=CCOC(=O)COc1ccc2c(CC)cc(=O)oc2c1	i	i	76	i	i	i
CN(C)C(CNCC(O)COc1ccccc1)c1cccs1 (centres undefined)	i	i	71	i	i	i
Cn1c(CN2CCOCC2)nc(=O)c2ccccc21	i	i	53	i	i	i
Cc1cccc(CN2CCN(CC3CC=CCC3)CC2)c1 (centres undefined)	i	i	67	i	i	i
CCOC(=O)c1sc2nc(SCC(=O)Nc3cccc(C(F)(F)F)c3)n(Cc3cccc(Cl)c3)c(=O)c2c1C	i	i	i	i	nt	nt
CC(C)CCNC(=O)C(=O)NCC1OCCCN1S(=O)(=O)c1ccc(F)cc1 (centres undefined)	i	i	67	i	i	i
O=C(NCc1cccs1)C(=O)NC1CC1	i	i	i	i	nt	nt
CCc1nnc(NS(=O)(=O)c2ccc(NC(=O)c3ccccc3)cc2)s1	i	i	i	i	nt	nt
